For 40 molecules, viability and inhibition results are on record in PubChem BioAssay.

SMILES strings stand for the structures. Active and inactive are the calls of the source. Rule as the data show it: active = inhibition above about 31%; inactive = the rest.

The term viability denotes a read-out of living cells in per cent, often relative to untreated cells. By inhibition is commonly meant the drop in the measured response relative to a control, in per cent.

The nature of the first assay: reversal of MRP1-mediated doxorubicin resistance, pilot screen, H69AR cells, doxorubicin co-treatment (AID 601). Particulars: H69AR cells, CellTiter-Glo, 72 h; compound alone cytotoxicity; at 10 µM. For orientation: Cellular ATP, detected with luciferase, serves as a proxy for viable cell number.
As to `CCc1ccc(C2CC(c3cccc(OC)c3)n3nc(N)nc3N2)cc1` (stereo unspecified), the viability was found to be 105%.

In the case of `COc1ccc(NS(=O)(=O)c2coc(C(N)=O)c2)cc1Cl`, the viability was determined as 99.1%.

With `O=C1c2ccccc2S(=O)(=O)N1CC(O)Cn1c2ccccc2c2ccccc21` (stereo unspecified), the viability turned out to be 85%.

Turning to `O=C(Nc1nnc(-c2ccc(Cl)cc2)o1)C1CCCCC1`, the viability stood at 69.2%.

Regarding `O=C1c2ccccc2C(Nc2ccc(F)cc2F)N1CCN1CCOCC1` (stereo unspecified), the viability turned out to be 78.2%.

On to `CCOc1ccc(N(CC(=O)NC2CCCCC2)S(=O)(=O)c2c(C)noc2C)cc1`, for which the viability is 74.3%.

Take `Cc1ccc2oc(=O)c3cnn(CC(=O)N4CCCc5ccccc54)c3c2c1`: the viability was 74.8%.

For `O=C(Nn1cnnc1)C1Cc2ccccc2CN1S(=O)(=O)c1ccc(F)cc1` (stereo unspecified), the viability is 97.2%.

`Cc1cc(C)cc(N(CC(=O)NC2CCC(C)CC2)S(=O)(=O)c2c(C)noc2C)c1` (stereo unspecified): the viability stood at 88.1%.

As for `Cc1nc2ccccn2c1/C(O)=C1\C(=O)C(=O)N(CCCN(C)C)C1c1ccc(F)cc1` (stereo unspecified), the viability stood at 90.8%.

In the case of `CC(=O)N(C(C)=O)c1ncc2c([nH]c3ccccc32)c1C#N`, the viability worked out at 61.4%.

Turning to `CC(C)c1ccc(C(O)c2cnc(C(C)C)n2C)cc1` (stereo unspecified), the viability was determined as 88.1%.

`COCCn1cc(C(=O)c2ccccc2OCC(=O)Nc2cc(C)on2)cc(C#N)c1=O`: the viability was determined as 108%.

As for `O=C(NC(=O)c1cccc(F)c1)OC[C@@H]1CCCN2CCCC[C@H]12`, the viability is 96.5%.

For the molecule `CCN1CCN(C(=O)Cn2ncc3ccsc3c2=O)CC1`, the viability turned out to be 97%.

In the case of `CCCC(=O)Nc1cc(C)c2c(=O)oc3ccccc3c2n1`, the viability was determined as 77.6%.

On to `Cc1cc(C)c(C#N)c(SCC(=O)Nc2ccc(S(=O)(=O)Nc3onc(C)c3C)cc2)n1`, for which the viability worked out at 87.4%.

`CC1=C(C(N)=O)C(c2ccncc2)n2nc(-c3ccccc3Cl)nc2N1` (stereo unspecified): the viability is 100%.

On to `O=C(C1CCCN1S(=O)(=O)c1cccc2cccnc12)N1CCn2c1nc1ccccc12` (stereo unspecified), for which the viability was 94.1%.

On to `Cc1ccc(C(=O)CC2(O)C(=O)N(C)c3ccc(Br)cc32)c(C)c1` (stereo unspecified), for which the viability amounted to 75%.

For the molecule `COc1ccc(OCCSc2nc3ccccc3n2CC(=O)O)cc1`, the viability was 97.8%.

The nature of the next assay: 384-well plate pilot, post-Golgi transport modulator project, inhibition of yeast transport mutant growth (AID 636). Particulars: absorbance 615 nm, about 18 h, stronger effect = higher value.
`O=C(Cn1cc2c(n1)CCCCC2)N1CCc2ccccc21`: the inhibition is -1.33% (inactive).

On to `CC(C)c1nccn1S(=O)(=O)c1cc(Cl)ccc1Cl`, for which the inhibition was -4.03% (inactive).

Turning to `CC(=O)Nc1cccc(NC(=O)CSc2nn3c(=O)c(C)nnc3s2)c1`, the inhibition is -5.73% (inactive).

In the case of `CCOc1ccc2nc(Nc3nc4c(c(=O)[nH]3)CCC4)nc(C)c2c1`, the inhibition is -4% (inactive).

`C(=N\c1c(-c2ccccc2)nc2n1CCS2)/c1ccccc1`: the inhibition is -1.69% (inactive).

Consider `CCN(CC)S(=O)(=O)c1ccc2oc(C(=O)N3CCOCC3)c(C)c2c1`, for which the inhibition is 0.67% (inactive).

On to `CCOC(=O)C1CCN(Cc2ccc(OC)c(C)c2OC)CC1`, for which the inhibition was -2.4% (inactive).

As for `Cc1cc(N)n2nc(-c3ccccc3)cc2n1`, the inhibition was -1.82% (inactive).

As to `Cc1nnc(SCC(=O)Nc2sc3c(c2C#N)CCCC3)[nH]c1=O`, the inhibition was -3.38% (inactive).

With `Cc1cc(NC(=O)COc2cccc(C)c2C)no1`, the inhibition is -0.53% (inactive).

With `Cc1cc(C)c(NC(=O)CSc2nc3c(c(=O)n2C)SC(C)C3)c(C)c1` (stereo unspecified), the inhibition was -2.67% (inactive).

For the molecule `CC(=O)c1ccc(OCC(O)CN2CCN(CCO)CC2)cc1` (stereo unspecified), the inhibition was -5.73% (inactive).

In the case of `CCn1cc(C(=O)NCC2CCCO2)c(=O)c2cc(S(=O)(=O)N(C)C)ccc21` (stereo unspecified), the inhibition is -0.13% (inactive).

Turning to `C=CCSc1nc(N)c2c(C)c(C)sc2n1`, the inhibition is -0.52% (inactive).

As for `CC1CCCN(C(=O)c2cc3c(-c4ccc(Cl)cc4)nn(C)c3s2)C1` (stereo unspecified), the inhibition was -1.54% (inactive).

Turning to `COc1cccc2cc(C(=O)OC3CCN(C)CC3)c(=O)oc12`, the inhibition is -3.08% (inactive).

For the molecule `COC(=O)c1cn(C(=O)c2ccc(Br)o2)c2ccccc12`, the inhibition is 1.03% (inactive).

Take `COc1cc(NC(=O)C2C3C=CC(C3)C2C(=O)O)c(OC)cc1Cl` (stereo unspecified): the inhibition was -2.16% (inactive).

Consider `COc1ccc(C2CC(c3ccc(C)cc3)Nc3ncnn32)cc1` (stereo unspecified), for which the inhibition is -0.27% (inactive).

Take `CCc1ccc(C2CC(c3cccc(OC)c3)n3nc(N)nc3N2)cc1` (stereo unspecified): the inhibition is 2.31% (inactive).

For `COc1ccc(NS(=O)(=O)c2coc(C(N)=O)c2)cc1Cl`, the inhibition was 0% (inactive).

On to `O=C1c2ccccc2S(=O)(=O)N1CC(O)Cn1c2ccccc2c2ccccc21` (stereo unspecified), for which the inhibition is 99.3% (active).

With `O=C(Nc1nnc(-c2ccc(Cl)cc2)o1)C1CCCCC1`, the inhibition was -7.2% (inactive).

Consider `O=C1c2ccccc2C(Nc2ccc(F)cc2F)N1CCN1CCOCC1` (stereo unspecified), for which the inhibition was -5.73% (inactive).

Turning to `CCOc1ccc(N(CC(=O)NC2CCCCC2)S(=O)(=O)c2c(C)noc2C)cc1`, the inhibition is -2.31% (inactive).
